Reference: PubChem BioAssay (EPA / NIEHS)
Values joined by “and” are separate entries in the source; they are usually repeats but may differ in a detail not shown here. Identical values can stand only once. Results filed as inconclusive are left out. More than one record can exist for a structure, and the calls need not agree. Active and inactive are the calls of the source. How the source made its calls, unless noted: active means hit-call score of the fitted dose curve at least 0.9, where 1 is the maximum; inactive means score below 0.9.

Assays:
[1] = CCTE_Shafer_MEA_acute_AB: CCTE's Alamar Blue Assay for Cytotoxicity in the Neural Acute Assay, Shafer Lab (AID 2284069; active means hit-call score of the fitted dose curve at least 0.9, where 1 is the maximum;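 further: active compounds lower the viability signal compared with DMSO wells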)
How it was run: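 Read-out: resazurin fluorescence (ex 544, em 590 nm) after CTB reagent at 1:6 dilution in fresh media. Cells: primary rat cortical neuron networks, DIV 13 or 15, chemically exposed on MEA plates; DMSO as negative control/baseline.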

[2] = CCTE_Shafer_MEA_dev_burst_duration_mean: CCTE's Neural Network Formation Assay for Mean Burst Duration, Shafer Lab (AID 2284045);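 on AC50: curve fitted for loss meaning shorter burst duration than DMSO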
How it was run: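 Rat cortical cultures, 1.5 x 10^5 cells/well with laminin drop; continuous dosing days 0–12, media plus treatment refreshed DIV 5, 9. AxIS adaptive spike detection; mean single-electrode burst duration, AUC over four recordings, negative direction vs DMSO.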

[3] = CCTE_Shafer_MEA_dev_interburst_interval_mean: CCTE's Neural Network Formation Assay for Mean Interburst Interval, Shafer Lab (AID 2284046);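 further: well-mean interburst interval of bursting electrodes as AUC over four recording days; curve fitted for decrease in interburst interval relative to DMSO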
How it was run: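 Rat cortical neurons, 1.5 x 10^5 cells/well, 48-well MEA; compound from day 0 through DIV 12, media and treatment renewed DIV 5/9. Recordings DIV 5, 7, 9, 12; well-mean interburst interval → trapezoidal AUC, loss direction vs DMSO.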

[4] = CCTE_Shafer_MEA_dev_inter_network_spike_interval_mean: CCTE's Neural Network Formation Assay for Mean Inter-network Spike Interval, Shafer Lab (AID 2284047)
How it was run: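 Primary rat cortical neurons on PEI-coated 48-well MEAs (16 electrodes/well) were exposed from plating day 0 to DIV 12, with dosing renewed at DIV 5 and 9. Recordings at DIV 5, 7, 9, 12 were collapsed by trapezoidal AUC, loss-of-signal fit vs DMSO.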

[5] = CCTE_Shafer_MEA_dev_network_spike_number: CCTE's Neural Network Formation Assay for Number of Network Spikes, Shafer Lab (AID 2284048);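 further: synchronized bursts across electrodes counted on days 5 7 9 12 and integrated as AUC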;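 on AC50: fit as a loss of signal meaning fewer network spikes than DMSO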
How it was run: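 Rat cortical primary cultures on 48-well MEA (16 electrodes/well); continuous exposure DIV 0–12, full medium and treatment exchange DIV 5, 9. Readout: network spike count, AxIS adaptive detection, recordings DIV 5/7/9/12 collapsed to AUC; loss-of-signal fit, DMSO baseline.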

[6] = CCTE_Shafer_MEA_dev_network_spike_peak: CCTE's Neural Network Formation Assay for Mean Number of Electrodes in Network Spike, Shafer Lab (AID 2284049);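 on AC50: fitted for loss of signal meaning fewer electrodes in network spikes than DMSO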
How it was run: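 Network-spike peak electrode count from recordings on days 5, 7, 9 and 12 was combined as trapezoidal area under the curve. Rat cortical cultures were treated continuously from plating, with compound renewed at each feed (DIV 5, 9); fits versus DMSO.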

[7] = CCTE_Shafer_MEA_dev_network_spike_duration_std: CCTE's Neural Network Formation Assay for Standard Deviation of Network Spike Duration, Shafer Lab (AID 2284052);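 further: area under curve of spike duration SD across recording days 5 to 12; hits are decreases in network spike duration SD versus DMSO vehicle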
How it was run: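 Rat cortical cultures, 1.5 x 10^5 cells/well, exposed continuously from plating to DIV 12 with media/compound renewal at DIV 5, 9. Spontaneous activity recorded DIV 5/7/9/12, AxIS adaptive spike detector; AUC across days; negative direction vs DMSO.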

[8] = CCTE_Shafer_MEA_dev_per_network_spike_spike_number_mean: CCTE's Neural Network Formation Assay for Mean Number of Spikes in a Network Spike, Shafer Lab (AID 2284053);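 on AC50: fitted as decrease in spikes per network spike relative to DMSO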
How it was run: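 Rat cortical primary cultures on 48-well MEA; compound from day 0, re-dosed with full media change DIV 5, 9. Recorded DIV 5, 7, 9, 12; spikes in 0.05 s window at network-spike peak ÷ total network spikes; AUC; loss vs DMSO.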

[9] = CCTE_Shafer_MEA_dev_per_network_spike_spike_percent: CCTE's Neural Network Formation Assay for Percent of Spikes in a Network Spike, Shafer Lab (AID 2284054)
How it was run: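 Read-out: percent of spikes falling in a 0.05 s window at network-spike peak, from spontaneous MEA recordings on days 5, 7, 9 and 12; trapezoidal AUC; loss of signal versus DMSO. Rat cortical cultures, compound present throughout.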

[10] = CCTE_Shafer_MEA_dev_mutual_information_norm: CCTE's Neural Network Formation Assay for Mutual Information Normalization, Shafer Lab (AID 2284091);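 on AC50: mutual information between electrodes summarised as area under curve across four recording days; potency is for a decrease in mutual information relative to DMSO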
How it was run: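 Neurons from rat cortex were seeded at 1.5 x 10^5 cells/well onto PEI-coated MEAs in a laminin drop, then exposed to compound from day 0 for twelve days. Network recordings on four days gave mutual information, summarised by AUC relative to DMSO.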

[11] = CCTE_Shafer_MEA_dev_correlation_coefficient_mean: CCTE's Neural Network Formation Assay for Mean Correlation Coefficient, Shafer Lab (AID 2284093);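 on AC50: well mean pairwise spike train correlation integrated as AUC over recording days 5 to 12; potency fitted for loss of correlation relative to DMSO vehicle wells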
How it was run: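 Rat cortical cultures, 1.5 x 10^5 cells/well, dosed from day 0 for 12 days. Spontaneous spikes recorded DIV 5/7/9/12; electrode-pair correlation coefficients averaged, AUC taken. Fit in loss direction vs DMSO.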

[12] = system: DIO2 (gene 1734); assay: CCTE_GLTED_hDIO2: CCTE's human Deiodinase 2 (DIO2) Inhibition Assay, Great Lakes Toxicology and Ecology Division (GLTED) Lab (AID 2284050; active means hit-call score of the fitted dose curve at least 0.9, where 1 is the maximum)
How it was run: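 Iodide released by human deiodinase 2 over 3 h with test chemical, measured spectrophotometrically via Sandell-Kolthoff cerium/arsenic reaction. Run n=3; inhibition referenced to DMSO.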

[13] = system: DIO3 (gene 1735); assay: CCTE_GLTED_hDIO3: CCTE's human Deiodinase 3 (DIO3) Inhibition Assay, Great Lakes Toxicology and Ecology Division (GLTED) Lab (AID 2284055; active means hit-call score of the fitted dose curve at least 0.9, where 1 is the maximum;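 further: potency is for inhibition seen as loss of released iodide signal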)
How it was run: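 Inhibition is read as reduced iodide release, measured spectrophotometrically by the Sandell-Kolthoff cerium/arsenic reaction. Adenovirus-expressed human DIO3 enzyme is exposed to chemical for 3 h, n=3 plates. Iodinated chemicals, nitrite, iron or thiocyanate may interfere.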

[14] = IUF_NPC1b_proliferation_BrdU_72hr: Leibniz Research Institute for Environmental Medicine (IUF) 72-hour Neural Progenitor Cell Bromodeoxyuridine (BrdU) Proliferation Assay (NPC1b) (AID 2284207)
How it was run: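 Luminescent BrdU ELISA measured DNA synthesis during the last 16 h of a 72 h exposure of primary human neural progenitor spheres grown with EGF and FGF. Signal was fitted relative to DMSO controls.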

[15] = CCTE_Shafer_MEA_dev_LDH: CCTE's Lactate Dehydrogenase Assay for Cytotoxicity in the Neural Network Formation Assay, Shafer Lab (AID 2284068; active means hit-call score of the fitted dose curve at least 0.9, where 1 is the maximum;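 further: exposure for twelve days from plating with re-dosing on DIV 5 and 9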)
How it was run: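 Rat cortical primary neurons, MEA culture; dosing day 0–12, full medium plus compound exchange DIV 5, 9. Read-out: LDH enzyme activity, spectrophotometric. DMSO = negative control/baseline; signal loss → cytotoxicity.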

[16] = CCTE_Shafer_MEA_dev_AB: CCTE's Alamar Blue Assay for Cytotoxicity in the Neural Network Formation Assay, Shafer Lab (AID 2284083; active means hit-call score of the fitted dose curve at least 0.9, where 1 is the maximum;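 further: resazurin reduction fluorescence as viability of cultured neurons; twelve days of exposure from plating with re-dosing on DIV 5 and 9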)
How it was run: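 Rat cortical primary cultures, 1.5 x 10^5 cells/well on MEA; continuous compound exposure over 12 days of network development, re-dosed with full medium change DIV 5 and 9. Alamar Blue fluorescence; loss of signal = cytotoxicity vs DMSO baseline.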

[17] = UKN5_HCS_SBAD2_cell_viability: Viability Assessment in the University of Konstanz (UKN) Leist Lab Neurite Outgrowth Assay in human iPSC-derived immature Dorsal Root Ganglia Neurons (UKN5) (AID 2284056)
How it was run: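 iPSC-derived immature peripheral neurons (SBAD2) seeded on Matrigel with CHIR99021, SU5402 and DAPT, dosed 1 h later for 24 h. Viability from Hoechst H-33342 and calcein-AM live staining, high-content imaging; bidirectional fit versus DMSO.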

[18] = UKN5_HCS_SBAD2_neurite_outgrowth: University of Konstanz (UKN) Leist Lab Neurite Outgrowth Assay in human iPSC-derived immature Dorsal Root Ganglia Neurons (UKN5) (AID 2284070); settings: actives raise or lower the signal
How it was run: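 Neurite area from calcein-AM high-content images after 24 h exposure (staining included), with H-33342 for viability, fitted both directions against DMSO. Cells: thawed immature SBAD2 peripheral neurons, 100.000 cells/cm2, with CHIR99021, SU5402, DAPT; dosing 1 h after seeding.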

[19] = UKN2_HCS_IMR90_neural_migration: University of Konstanz (UKN) Leist Lab Neural Crest Cell Migration Assay in human induced IMR90 Pluripotent Stem Cells (UKN2) (AID 2284204); settings: actives raise or lower the signal
How it was run: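 Stopper-exclusion migration (cMINC), human iPSC-derived neural crest cells; N2-S + EGF/FGF; compound added 24 h post-stopper removal, 24 h exposure. Readout: calcein-AM/Hoechst 30 min, HCS fluorescence imaging; bidirectional fitting, DMSO baseline.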

[20] = UKN4_HCS_LUHMES_neurite_outgrowth: University of Konstanz (UKN) Leist Lab Neurite Outgrowth Assay in human LUHMES cells (UKN4) (AID 2284206); settings: actives raise or lower the signal
How it was run: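 After 24 h compound treatment beginning shortly after replating of 2-day-differentiated LUHMES cells, calcein-AM and H-33342 live staining allowed high-content imaging of neurite area and viability. Fitted bidirectionally against DMSO.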

Measured: AC50

O=C(c1ccc(O)cc1)c1ccc(O)cc1O
inactive: [1]

FC(F)=C(F)OC(F)(F)C(F)(F)C(F)(F)F
inactive: [2] | [3] | [4] | [5] | [6] | [7] | [8] | [9] | [10] | [11]

CCCCCCCC/C=C\CCCCCCCC(=O)OCCO
active: [12] 19.5 µM | [13] 14 µM

CCN(CCC#N)c1ccc(N=Nc2c(Cl)cc([N+](=O)[O-])cc2Cl)cc1
inactive: [12]
active: [13] 63.7 µM

COC(F)(F)C(F)(C(F)(F)F)C(F)(F)F
inactive: [2] | [3] | [4] | [5] | [6] | [7] | [8] | [9] | [10] | [11]

CC1(C)S[C@@H]2[C@H](NC(=O)COc3ccccc3)C(=O)N2[C@H]1C(=O)O
inactive: [2] | [3] | [4] | [5] | [6] | [7] | [8] | [9] | [10] | [11] | [14]

Oc1ccc(Cl)cc1Cc1cc(Cl)ccc1O
active: [12] 88.4 µM | [13] 57.3 µM

CN(C)c1ccc(C(=N)c2ccc(N(C)C)cc2)cc1
active: [2] 4.06 µM | [3] 2.95 µM | [5] 1.35 µM | [6] 2.88 µM | [7] 1.73 µM | [8] 2.39 µM | [9] 1.63 µM | [15] 3.2 µM | [16] 4.33 µM | [10] 0.975 µM | [11] 1.71 µM
inactive: [4]

Cc1ccc(N/N=c2\c(=O)cc/c(=N/Nc3ccc(S(=O)(=O)O)cc3)c2=O)c(C)c1
active: [13] 114 µM
inactive: [12]

CC(C)C1=CC2=CC[C@@H]3[C@](C)(CCC[C@@]3(C)C(=O)O)[C@H]2CC1
active: [12] 100 µM | [13] 79.8 µM

Nc1ccc(N)c(Cl)c1
inactive: [1]

c1ccc2c(c1)ccc1cc3c(ccc4ccccc43)cc12
inactive: [2] | [3] | [4] | [5] | [6] | [7] | [8] | [9] | [15] | [10] | [11]

CCCCCCCC[N+](C)(CCCCCCCC)CCCCCCCC
active: [12] 20.6 µM | [13] 3.85 µM

CC=C1CC2C=CC1C2 (configuration not stated)
active: [12] 100 µM | [13] 47.9 µM

CO[Si](OC)(OC)c1ccccc1
inactive: [1]

N[C@H]1C(O)O[C@H](CO)[C@H](O)[C@@H]1O (some centres not stated)
active: [6] 25.4 µM | [8] 25.6 µM | [9] 27.4 µM | [15] 15 µM | [16] 2.98 µM | [11] 25.4 µM
inactive: [2] | [3] | [4] | [5] | [7] | [10]

O=S(=O)(O)c1ccccc1C=Cc1ccc(-c2ccc(C=Cc3ccccc3S(=O)(=O)O)cc2)cc1
inactive: [12]
active: [13] 100 µM

CCCCCCCC/C=C\CCCCCCCC(=O)O
active: [12] 79.4 µM | [13] 29.8 µM

CC=CC(F)(F)C(F)(F)C(F)(F)F
active: [9] 3.82 µM | [11] 3.71 µM
inactive: [2] | [3] | [4] | [5] | [6] | [7] | [8] | [10]

O=C(C=Cc1ccccc1)OCc1ccccc1
active: [12] 14.6 µM | [13] 5.5 µM

CCCCCCCCCCCCCOP(=O)(O)O
active: [12] 80.5 µM | [13] 12 µM

CCCCC/C=C\C/C=C\CCCCCCCC(=O)OC
active: [12] 46 µM | [13] 16.8 µM

O=S1(=O)OC(c2ccc(O)cc2)(c2ccc(O)cc2)c2ccccc21
active: [12] 100 µM | [13] 100 µM

Nc1ncn([C@@H]2O[C@H](CO)[C@@H](O)[C@H]2O)c(=O)n1
inactive: [2] | [3] | [4] | [5] | [6] | [7] | [8] | [9] | [17] | [15] | [10] | [11] | [19]
active: [5] 2.26 µM | [6] 4.18 µM | [8] 2.56 µM | [9] 4.31 µM | [15] 5.16 µM | [18] 10 µM | [16] 5 nM and 15 µM | [10] 1.39 µM | [11] 2.91 µM | [20] 13 µM | [14] 0.253 µM

CC/C=C\C/C=C\C/C=C\CCCCCCCC(=O)O
active: [12] 21.2 µM | [13] 13.1 µM

CCOC(F)(F)C(F)(F)C(F)(F)C(F)(F)F
inactive: [2] | [3] | [4] | [5] | [6] | [7] | [8] | [9] | [16] | [10] | [11]
